Experimental data from PubChem BioAssay AID2685 (National Center for Advancing Translational Sciences (NCATS), 2010).
Among all 320,000 compounds or so, about 2,100 (0.66%) were called active. Roughly 53% stayed inconclusive and do not appear here. The call rests on the fitted dose curve; in most records, active means well fitted inhibition curve with a large enough effect in the signal ratio, with a control signal flat (not every such curve was filed as active); inconclusive means small, poorly fitted or top-dose-only effect, or effect the other way, or a change in a side signal; inactive means flat fitted curve, though single readings scatter; the % refers to the signal ratio. The list comes from a sample in which actives are over-represented; it also holds similar structures and randomly drawn compounds.

test: qHTS Assay for Lipid Storage Modulators in Drosophila S3 Cells; details: BODIPY lipid droplet fluorescence, 18-24 h, cells fed with added oleic acid; cell number change: measured here: cell count max response; series mostly up to 46.1 µM; lipid storage change, negative = inhibition: at the top concentration;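 on cell number change: cells counted by Cell Tracker Red CMTPX staining in the red channel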; on lipid storage change, negative = inhibition: on the % scale 0 is the no-effect control and ±100 the full control effect
Procedure, shortened: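 Drosophila S3 cells loaded with oleic acid (400 uM, as added) and compounds at several concentrations; lipid droplets imaged by 488-nm laser-scanning cytometry, 500–530 nm intensity and object ratio to cell channel. Percent activity normalized to 20 uM Triacsin C.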
Potency means the concentration at half of the fitted maximal effect.

Compound	lipid storage change, negative = inhibition	cell number change [%]	Potency	outcome
CCCCN(C)CCn1c(=S)[nH]c2cc(OCC)c(OCC)cc2c1=O	1.86% (inactive)	5.41		
COc1cccc(-c2ccc(C#N)c(SCC(=O)NCc3ccco3)n2)c1	-1.45% (inactive)	0.401		
Cc1cc(C)nc(NS(=O)(=O)c2ccc(NC(=O)CN3C(=O)c4ccccc4C3=O)cc2)n1		-6.03	6.51 µM (active)	
CC1=C(C(=O)OCc2ccccc2)C(c2cccc([N+](=O)[O-])c2)NC(=O)N1 (stereo not drawn)		10.6		inactive
Cn1cncc1C#Cc1ccc2cc(C3(O)CCCCC3)oc(=O)c2c1	11.5% (inactive)	-13.7		
Cc1cc(C(=O)CCl)c(C)n1CCc1ccc(F)cc1	-0.0782% (inactive)	-8.52		
COc1cc2[nH]c(=O)n(Cc3ccc(C(=O)NCC4CCCO4)cc3)c(=O)c2cc1OC (stereo not drawn)		12.5		inactive
CCN1C(=O)/C(=C\c2ccc(-c3cccc(C(=O)OC)c3)o2)SC1=Nc1ccc(C(=O)O)cc1		-21.2	6.51 µM (active)	
Cc1ccccc1NC(=O)CN(C)S(=O)(=O)c1ccc2c(c1)n(C)c(=O)c(=O)n2C		13.4	18.4 µM (active)	
CN1C(C(=O)Nc2ccc(F)cc2F)=CC(c2cccs2)=NS1(=O)=O	-7.04% (inactive)	-0.288		
CN(CC(=O)NCCN1CCN(Cc2ccccc2)CC1)S(=O)(=O)c1cccc2nsnc12		3.2		inactive
Cc1c(C(=O)NCCO)sc2nc3n(c(=O)c12)CCC3	-0.957% (inactive)	20		
COc1nc(OC)nc(N2CCC(C(=O)Nc3cccc4ccccc34)CC2)n1	14.5% (inactive)	-0.422		
CCN1CCN(S(=O)(=O)c2cccc3nsnc23)CC1	-15.7% (inactive)	-12.7		
CCOC(=O)N1CCN(C(=O)C2CCN(S(=O)(=O)N3CCC4(CC3)OCCO4)CC2)CC1	-0.783% (inactive)			
Cn1c2ccccc2c(=O)c2c(=O)n(-c3ccccc3)c(-c3ccc(C(C)(C)C)cc3)nc21	-2.59% (inactive)	8.74		
COC(=O)c1cc(-c2ccc(Br)cc2)c2c(=O)n(C)c(=O)n(C)c2n1		-16.2	20.6 µM (active)	
C=CCn1cccc(C(=O)Nc2ccc(Cl)cc2)c1=O	8.12% (inactive)	6.52		
O=C(NCC1CCCO1)c1ccc2c(c1)C(=O)N(C1CCCCC1)C2=O (stereo not drawn)		2.66		inactive
CN(C)N1C(=O)CC(C)(c2ccc([N+](=O)[O-])cc2)C1=O (stereo not drawn)	-2.1% (inactive)	-4.15		
COc1ccc(CCN(C)CC(O)COC(c2ccc(F)cc2)c2ccc(F)cc2)cc1OC (stereo not drawn)		-8.84		inactive
Cn1c(N)c(C(=O)/C=C/c2ccccc2)c(=O)[nH]c1=O	10.4% (inactive)	12.4		
COc1ccc(C)cc1NC(=O)c1ccccc1NS(=O)(=O)c1ccc(Cl)s1	9.92% (inactive)			
Nc1nc2ccc(Oc3ccccc3)cc2s1		-7.07		inactive

Compound	lipid storage change, negative = inhibition	cell number change [%]	Potency	outcome
O=C(N/N=C/c1ccccc1C(=O)O)c1cccc(S(=O)(=O)N2CCOCC2)c1	4.8% (inactive)	10.2		
O=C1/C(=C/c2ccccc2)SC(=S)N1C1CCS(=O)(=O)C1 (stereo not drawn)	-6.37% (inactive)	7.35		
COc1ccc2[nH]cc(CCNC(=O)CCC3CCCCC3)c2c1		-11.7	16.4 µM (active)	
O=C(Nc1ccccc1[N+](=O)[O-])C1(c2ccccc2)CCOCC1		-9.86		inactive
CCS(=O)(=O)N1Cc2ccccc2CC1C(=O)NC(C)C12CC3CC(CC(C3)C1)C2 (stereo not drawn)		-29.2	23.1 µM (active)	
O=C(CN1CCCC1)N1c2ccccc2C=Cc2ccccc21	8.55% (inactive)	-13.2		
CC1CCCCC1NC(=O)CSc1nc2ccccc2[nH]1 (stereo not drawn)		3.6		inactive
O=C(CNc1cccc2ccccc12)N/N=C/c1ccc([N+](=O)[O-])cc1	-3.45% (inactive)	-4.75		
CC(C)C[C@@H](CSc1ccc(Br)cc1)N1CCN(C)CCC1=O	14.2% (inactive)	-4.06		
COc1ccc(NC(=O)Cn2nnc(C(=O)NCCc3ccccc3)c2N)c(OC)c1		6.1		inactive
Cc1ccccc1NS(=O)(=O)c1cc2c3c(c1)C(C)C(=O)N3CCC2 (stereo not drawn)	23.9% (inactive)			
O=C(COc1ccc(S(=O)(=O)N2CCOCC2)cc1)Nc1ccccc1F				inactive [at 0.0737 µM]
COC(=O)c1ccc(COC(=O)Cc2n[nH]c(=O)c3ccccc23)cc1	16% (inactive)			
Cn1c(=O)[nH]c(=O)c2c1nc(SCCN1CCCCC1)n2Cc1ccccc1				inactive
CN(C)C(=O)c1cc(C(=O)c2ccccc2Br)c[nH]1	7.47% (inactive)	10.8		
O=C(NC(Cc1ccccc1)C(=O)O)/C(=C\c1ccccc1)NC(=O)c1ccco1 (stereo not drawn)		-6.67		inactive
COc1ccc(CNC(=O)Cc2cccs2)cc1OC		15.3		inactive
Cc1[nH]c2ccccc2c1/C=N/NC(=O)C1CC1(c1ccccc1)c1ccccc1 (stereo not drawn)	-4.99% (inactive)	-28.5		
CCOC(=O)CSc1nc(Cc2ccccc2)nc2ccccc12	0.223% (inactive)			
Cc1ccc(S(=O)(=O)N2CCOCC2)cc1NC(=O)COC(=O)CNC(=O)c1ccccc1		5.41		inactive
COc1ccc(S(=O)(=O)N2CCCCC2)cc1NCC(=O)Nc1ccc(C)cc1	11.5% (inactive)	-1.26		
CCOC(=O)c1c(-c2ccc(C)cc2)csc1NC(=O)C1CCCO1 (stereo not drawn)		11.7	6.51 µM (active)	
O=C(CC1C(=O)NC2CCCCC2N1C(=O)c1ccc(F)cc1)Nc1ccccc1 (stereo not drawn)		18	29.1 µM (active)	
Cc1ccn(CC(C)C(=O)O)n1 (stereo not drawn)	0.546% (inactive)	3.92		

Compound	lipid storage change, negative = inhibition	cell number change [%]	Potency	outcome
CCCOc1ccc(N2C(=O)CC(NCc3cccs3)C2=O)cc1 (stereo not drawn)	4.41% (inactive)	15.4		
COc1cc(NC(C)=O)ccc1NC(=O)c1cc2ccccc2o1		11.3		inactive
COc1ccc(-n2cc(CN(C)C(C)c3ccncn3)c(-c3cccc(F)c3)n2)cc1 (stereo not drawn)	10.9% (inactive)	-0.848		
COc1ccccc1CNS(=O)(=O)c1ccc(-n2cccn2)cc1		-13.2		inactive
C/C(=N\NC(=O)CCC(=O)Nc1ccc(C)c(C)c1)C1CC1		18.1	6.51 µM (active)	
Cc1cccc(C)c1OCC(=O)N/N=C/c1ccncc1	15.6% (inactive)	1.08		
CC12CCC(c3c(C(=O)O)nn(-c4ccccc4)c31)C2(C)C (stereo not drawn)	-12.8% (inactive)	7.24		
Cc1cc(=O)oc2cc(Oc3ccc([N+](=O)[O-])cc3[N+](=O)[O-])ccc12		-13.4	20.6 µM (active)	
CC(=O)N1CCc2cc(Br)cc(S(=O)(=O)NCCCN3CCC(C)CC3)c21		6.06		inactive
CCN(CC(=O)Nc1ccc(NC(C)=O)cc1)C(=O)CSc1ncnc2sc(C)c(C)c12				inactive
Cc1ccc(CSc2nnc([C@@H]3CCCN3C(=O)OC(C)(C)C)o2)cc1		17.7		inactive
CN(C)S(=O)(=O)c1cccc(NC(=O)c2cncc(Br)c2)c1	8.64% (inactive)			
COCC(C)NS(=O)(=O)c1ccc(C(=O)NCCCn2ccc3ccccc32)cc1 (stereo not drawn)		-2.38		inactive
COc1ccc(/C=C2\SC(=S)N(CCC(=O)N3CCCCC3CCO)C2=O)cc1 (stereo not drawn)		-3.06	20.6 µM (active)	
O=C(c1ccc([N+](=O)[O-])cc1)N1CCN(Cc2ccccc2)CC1		11.4		inactive
COc1cccc(CNC(=O)c2ccc(C(=O)NCc3cccc(OC)c3)cc2)c1	16.4% (inactive)			
CCCC(=O)Nc1c(-c2ccccc2Cl)c(=O)c2ccccc2n1C	-11.9% (inactive)	21.4		
COC(=O)C(NC(=O)c1ccc(F)cc1)(Nc1ncc(S(=O)(=O)c2ccc([N+](=O)[O-])cc2)s1)C(F)(F)F (stereo not drawn)	5.96% (inactive)	0.5		
Cc1ccc(N=Nc2c(O)[nH]c3ccc(F)cc23)cc1		2.25	9.2 µM (active)	
Cc1ccc(N=Nc2ccc(C)cc2NC(=O)Nc2ccccc2F)cc1	-11.3% (inactive)	4.52		
CC(=O)c1nn(-c2cccc(Br)c2)cc1C(=O)c1ccccc1	18.9% (inactive)	-13.8		
CC(=O)N1N=C(c2ccc(Cl)cc2)CC1c1ccco1 (stereo not drawn)	26.9% (inactive)	10.2		
O=C(CSCC(=O)NCc1ccco1)NCc1ccco1		16.7	6.51 µM (active)	
Cc1cc(C(=O)COC(=O)/C=C/c2cccc(F)c2)c(C)n1C	7.92% (inactive)	5.66		

Compound	lipid storage change, negative = inhibition	cell number change [%]	Potency	outcome
Cc1cccc(C)c1NC(=O)N1C2CCC1CC(O)(c1cccnc1)C2 (stereo not drawn)	0.613% (inactive)	9.99		
CN1CCC(N(C)C(=S)NC(=O)C23CC4CC(CC(C4)C2)C3)CC1	-6.23% (inactive)	-1.68		
COc1ccc2c(c1)c(CC(=O)Nc1cccc(S(N)(=O)=O)c1)c(C)n2C(=O)c1ccc(Cl)cc1		-13.5		inactive
CC(C)OC(=O)/C(C#N)=C\c1cccnc1	2.35% (inactive)	5.73		
CN1CCS/C1=C\C=C1/SC(=S)N(CC(=O)O)C1=O	21.7% (inactive)	6.49		
Cc1cc(NC(=O)CCC(=O)N(CC(=O)NCC2CCCO2)c2ccccc2C)no1 (stereo not drawn)	6.36% (inactive)	5.33		
CCOC(=O)N1CCN(CC(O)COc2ccccc2C(C)CC)CC1 (stereo not drawn)		1.1	3.66 µM (active)	
Cc1cc(NC(=O)c2ccco2)ccc1NC(=O)c1ccco1	-6.74% (inactive)	11.3		
CC/C(O)=C(/C#N)c1nnc2n1CCCCC2	5.83% (inactive)	8.5		
O=C1CC(NS(=O)(=O)c2cc(F)ccc2F)CN1c1ccc2c(c1)OCCO2 (stereo not drawn)				inactive
Cc1cccc(NC(=O)C2CCCN2C(=O)Oc2ccccc2)c1 (stereo not drawn)	-0.0768% (inactive)	-1.72		
CCOC(=O)C1CCN(C(=O)c2ccc(N(C)S(=O)(=O)c3ccc(OC)cc3)cc2)CC1	-25.7% (inactive)	-4.35		
COc1ccccc1N1CCN(C(=O)c2ccc(S(=O)(=O)N3CCCCCC3)cc2)CC1	-13% (inactive)	-9.51		
C/C(CC(=O)Nc1ccc(Cl)cc1Cl)=N\NC(=O)c1ccncc1	15.2% (inactive)	23		
COc1ccccc1C(=O)NCCC(=O)NCC1COc2ccccc2O1 (stereo not drawn)		-11.7	20.6 µM (active)	
COCCNCC(=O)C12CC3CC(CC(C3)C1)C2		-15	16.4 µM (active)	
COc1ccc(-c2cc3nc(C)c(CCC(=O)N4CCN(c5ccccn5)CC4)c(C)n3n2)c(OC)c1	-2.84% (inactive)	-15.1		
COc1ccc(C(=O)N/N=C(\C)CC(=O)Nc2ccc3c(c2)OCCO3)c(OC)c1		14.3		inactive
COc1ccccc1Cn1c(C(C)C)nc2ccccc21	0.143% (inactive)	8.07		
CCCc1nnc(NC(=O)CCS(=O)(=O)c2ccccc2)s1		3.42	1.46 µM (active)	
CC(C)(C)NC(=O)CN(C(=O)CCN1CCCc2ccccc21)C(C)(C)C			14.6 µM (active)	
COC(=O)c1ccccc1CSc1nsc(/C=C/N(C)C)c1C#N	9.5% (inactive)	7.59		
CCCCn1c(CNC(=O)C(C)(C)C)nc2ccccc21	9.89% (inactive)	-1.23		
